Measured values as given in PubChem BioAssay (NCI).
About 79,000 compounds went through this panel and 15% of them were active in at least one assay; those are over-represented in the sample as a whole. A number with no mark means an inactive call. Active and inactive are the calls of the source. Rule as the data show it: active = growth inhibition above about 70%; inactive = the rest. Where a SMILES comes first, the peptide text is derived from it.

Assays:
[1] = NCI Yeast Anticancer Drug Screen. Data for the rad50 strain (AID 155);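 also: 0% = growth of vehicle-only cultures of the same strain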; conditions: S. cerevisiae rad50 strain growth inhibition; at 50.0 µM; hits give high values
In short: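 Yeast carrying a defined DNA repair defect were exposed to test compounds, and growth was compared with vehicle-treated controls to give percent inhibition.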

[2] = NCI Yeast Anticancer Drug Screen. Data for the mec2-1 strain (AID 157); conditions: S. cerevisiae mec2-1 strain, at 50.0 µM, hits give high values
In short: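 Test agents were screened against the mec2-1 yeast strain, with defined DNA repair or cell cycle alteration. Growth was scored as inhibition against vehicle-only controls.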

[3] = NCI Yeast Anticancer Drug Screen. Data for the sgs1 mgt1 strain (AID 161);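 also: 0% = growth of cultures given vehicle only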; conditions: S. cerevisiae sgs1 mgt1 strain, at 50.0 µM, hits give high values
In short: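 Mutant yeast exposed to compound; growth scored against vehicle-only wells.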

[4] = NCI Yeast Anticancer Drug Screen. Data for the cln2 rad14 strain (AID 165);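 also: 0% = growth equal to vehicle treated cultures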; conditions: S. cerevisiae cln2 rad14 strain, at 50.0 µM, hits give high values
In short: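 Growth of compound-exposed yeast (cln2 rad14 genotype) measured and expressed as inhibition relative to vehicle.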

[5] = NCI Yeast Anticancer Drug Screen. Data for the bub3 strain (AID 167); conditions: S. cerevisiae bub3 mutant strain, at 50.0 µM, hits give high values
In short: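 Compounds were applied to a genetically altered yeast strain carrying a cell-cycle control defect. Growth inhibition was scored against vehicle-treated controls.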

[6] = NCI Yeast Anticancer Drug Screen. Data for the mlh1 rad18 strain (AID 175); conditions: S. cerevisiae mlh1 rad18 strain growth inhibition; at 50.0 µM; hits give high values
In short: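 In this whole-cell yeast screen, a strain with altered DNA damage repair is challenged with compound, and its growth is measured against matched vehicle-treated controls.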

Structure (SMILES) | growth inhibition [1] | growth inhibition [2] | growth inhibition [3] | growth inhibition [4] | growth inhibition [5] | growth inhibition [6]
CC(=O)Nc1ccc2c(c1)Cc1ccc(S(C)(=O)=O)cc1-2 | 23.9% | -7.15% | 10.9% | 6.9% | 0.65% | 44.1%
CN/N=C(/Cc1occc(=O)c1O)C(=O)Nc1ccc(C)c(C)c1 | 15.4% | 7.05% | -16.7% | 3.15% | 7.35% | 18.1%
CC(=O)OCC(=O)C1(O)CCC2C3CCC4CC(=O)CCC4(C)C3C(=O)CC21C (stereo unspecified) | -3.65% | -5.65% | -11.8% | 20.2% | 3.7% | 9.4%
c1ccc(-c2n[nH]c(-c3[nH]nc(-c4ccccc4)c3-c3ccccc3)c2-c2ccccc2)cc1 | -12.2% | 15.3% | -12% | 5.15% | 7.35% | 8.2%
O=C(/C=C\c1ccc(Cl)cc1)OCCCCOC(=O)/C=C/c1ccc(Cl)cc1 | 27.1% | 3.15% | -4.45% | 9.5% | 2.9% | 5.25%
CNC(=O)N(C)C(=O)c1ccncc1C(=O)N(C(=O)NC1CCCCC1)C1CCCCC1 | 32.6% | 2.2% | 7.15% | 20.8% | -3.95% | 1.65%
COc1cc2ccnc([C@@H](OC(=O)c3ccccc3)c3ccc(OC)c(OC)c3OC)c2cc1OC | 10.4% | 9.25% | 40.9% | 6.25% | 0.05% | 52.4%
CCCCCC1=CC(=O)C=C(OC)C12C(=O)Oc1cc(O)c(C(=O)O)c(CCCCC)c12 (stereo unspecified) | 32.4% | 37% | 28.2% | 48.4% | 18.6% | 33.8%
CC(=O)c1cc(C)oc1C | -5.1% | -8.25% | -12.8% | -32.1% | 2.8% | 12.9%
COc1cc(NS(=O)(=O)c2ccc(N)cc2)c2ncccc2c1 | 1.2% | 22.8% | 8.8% | -17.1% | 4.5% | 2.95%
CSc1ccc(OC(=O)Nc2cc(Cl)ccc2C)cc1 | 4.35% | 14.8% | 25.9% | -0.6% | 38% | 5.75%
N#CCSc1c(-c2ccccc2)c(=O)n(-c2ccccc2)c(=S)n1-c1ccccc1 | 20.7% | -17.9% | -2.3% | -16.8% | -20.6% | -0.65%
CN(C)C=Nc1cc2c(cc1Br)-c1ccccc1C2=O | 3.05% | 10.3% | 4.4% | -0.45% | 2% | -15.7%
C=CC(C)Cc1ccccc1 (stereo unspecified) | 2% | 1.05% | 7.85% | 24.1% | 31.5% | 25.2%
CCOC(=O)c1c(C)cc2ccccn12 | -11.4% | -12.4% | 0.05% | -26.7% | 8.3% | 11.2%
O=C(O/N=C(\c1ccccc1)C(Br)c1ccccc1)c1ccccc1 (stereo unspecified) | -2.75% | 10.2% | 2.9% | -2.05% | 8.4% | -2.55%
CC(=O)N1CCC(=O)c2ccccc21 | 11.3% | 14.3% | -1.8% | 6.1% | -24.3% | -5.35%
O=c1[nH]c(=O)c2ncn(C3OC(CO)C(O)C3O)c2[nH]1.O=c1[nH]c(=O)c2ncn(C3OC(CO)C(O)C3O)c2[nH]1.[NH2-].[NH2-].[Pt+2] (stereo unspecified) | 3.35% | 33.5% | 41.7% | 3.55% | -8.5% | 40.4%
CN(Cc1ccc(Cl)cc1)C(=O)Nc1ccccc1Cl | 6.7% | 14.7% | 43.3% | 7.35% | 40.2% | 9.95%
CCOc1ccc(N=c2ccn3ccccc3c2)cc1 | -2.05% | -10.3% | -24.2% | -24.4% | 8.75% | -28.5%
CC(C(=O)c1ccccc1)C(c1ccccc1)N1CCOCC1 (stereo unspecified) | 2.1% | -7.5% | -16.3% | 3.25% | 6.35% | -5.15%

Structure (SMILES) | growth inhibition [1] | growth inhibition [2] | growth inhibition [3] | growth inhibition [4] | growth inhibition [5] | growth inhibition [6]
S=C(S)N1CCN(c2ccc(Cl)c(Cl)c2)CC1 | 4% | -1.65% | 20.9% | 2.95% | 8.1% | 57.6%
O=c1c(SCc2ccc(Cl)c(Cl)c2)c(SCc2ccc(Cl)c(Cl)c2)cnn1-c1ccccc1 | -8.5% | -11.5% | -6.05% | -1.6% | -13.4% | 15.3%
CCOC(=O)C1=C(C(=O)c2ccc(C)cc2)C(c2ccc([N+](=O)[O-])cc2)C(C(=O)c2ccc(C)cc2)=C(C(=O)OCC)N1 | -27.3% | -18.2% | -8.9% | -12.4% | -14.9% | -11.7%
O=[N+]([O-])c1cccc(S/N=C/c2ccccc2)c1 | 98.8% (active) | 98.4% (active) | 99% (active) | 92.3% (active) | 98.5% (active) | 98.8% (active)
NC(=O)Oc1ccc(Cc2ccccc2)cc1 | -20.7% | -43.2% | -12.6% | -8.95% | -40.4% | -5.05%
O=C1C2Cc3ccccc3CN2C(=O)N1CCN1CCOCC1 (stereo unspecified) | 7.25% | -21.8% | -4.15% | 12.8% | 3.25% | 22.6%
c1cnc2ncncc2n1 | -2.6% | 32.4% | -8.55% | 28.8% | 14.4% | 12.5%
CN(C)c1ccc(N=Nc2cccc3ncccc23)cc1 | 2.1% | 26.6% | 67.5% | 31.1% | 65.5% | 66%
CC1=NN(c2ccccc2)C(=O)CC1 | -3.65% | -8.8% | 26.5% | 16.6% | 16.3% | 5.05%
O=C(OCc1ccccc1)c1ccccc1-c1c2ccc(=O)cc-2oc2cc(OCc3ccccc3)ccc12 | 33.4% | 18% | 40.9% | 23.6% | 21.3% | 26.1%
Cc1n[nH]c(=O)[nH]c1=O | -25.2% | -24.8% | -2.7% | 3.45% | -0.85% | 2.55%
CCC(C)C(N)C(=O)NC(Cc1ccc(O)cc1)C(=O)O (stereo not drawn) (H-Ile-Tyr-OH; configuration not given here) | 16.4% | -2.35% | -0.8% | 15.8% | -10.2% | 21.2%
CCCCCCP(=O)(CCCCCC)C1CCCCC1 | 98.1% (active) | 99.5% (active) | 99.3% (active) | 97.6% (active) | 99% (active) | 99% (active)
O=[N+]([O-])c1ccc(OC2OC(CO)C(O)C(O)C2O)cc1 (stereo unspecified) | 31.2% | -0.45% | -4.7% | 5.1% | 24% | 10.2%
O=c1[nH][nH]c(=O)c2c1nc(SCCc1ccccc1)n2Cc1ccccc1 | 26.4% | 4.55% | 11.7% | 19.4% | 1.8% | 14.8%
CC(C)OC(=O)Nc1cccc(NC(=O)OCCCl)c1 | 7.1% | -3.65% | 9.15% | -9.85% | -8.8% | -7.1%
COC(=O)c1ccccc1NC(=O)C1CCCCC1=O (stereo unspecified) | 1.55% | -1.2% | -0.1% | -21.5% | 12.3% | 0.6%
N#CC1(Cc2ccccc2)c2ccccc2-c2ccccc21 | 34.2% | 27.8% | 28.8% | 1.85% | 24.9% | 45%
Cc1ccc(C(=O)NC2CCCCC2)cc1N=NN(C)C | 31.4% | -7.55% | 18.7% | 19.1% | 9.45% | -11.4%
Cc1ccc(S(=O)(=O)SCC(=O)c2ccc(Br)cc2)cc1 | 27.4% | -15.4% | 29.1% | 16.6% | 4.35% | 9.85%
